The compounds below were run on CIT. Details: concentration: 1 μM, replicates: in singlicate; n = 1.
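Also: KINOMEscan kinase panel screen.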

| Compound | %Inh |
| --- | --- |
| COc1cc(Nc2ccnc3cc(-c4ccncc4)ccc23)cc(OC)c1OC.Cl [GW494610] | 41% |
| COC(=O)Nc1nc2ccc(Oc3ccc(NC(=O)Nc4cc(C(F)(F)F)ccc4F)cc3)cc2[nH]1.Cl [GW654607] | 87% |
| c1ccc(Oc2ccc(Nc3ccnc4cc(-c5ccc(CN6CCCCC6)o5)ccc34)cc2)nc1 [GW567143] | 6% |
| COc1cccc(CC(=O)N2CCc3cc(-c4cn(C)c5ncnc(N)c45)ccc32)c1 [GSK2608899] | 5% |
| COc1ccc(C)c(Nc2ccnc(Nc3ccc(-c4cnc[nH]4)cc3)n2)c1.Cl [GW784041] | 0% |
| CCNC(=O)/C=C/c1n[nH]c2cc(Sc3ccccc3C(=O)NC)ccc12 | 0% |
| Cl.N#CCc1ccc(Nc2nccc(Nc3ccc(Oc4ccccc4)cc3)n2)cc1 [GW639905] | 41% |
| CC(=O)Nc1cn2nc(Oc3cccc(NC(=O)c4cccc(C(F)(F)F)c4)c3)ccc2n1 | 99.8% |
| CCNc1nccc(-c2c(-c3ccc(F)cc3)ncn2C2CCN(C)CC2)n1 | 30% |
| COC(=O)Nc1nc2cc(Oc3ccc(NC(=O)Nc4cccc(SC)c4)cc3)ccc2[nH]1.Cl [GW697999] | 98% |
| Fc1cc(Cl)ccc1Nc1ccnc2cc(-c3ccc(CN4CCOCC4)o3)ccc12 [GW560109] | 43% |
| NCCC(NC(=O)c1cc(Br)c(-c2ccnc3[nH]ccc23)s1)c1ccccc1.O=C(O)C(F)(F)F.O=C(O)C(F)(F)F (stereo not drawn) [GSK1307810] | 98.5% |
| Cc1ccc(O)cc1Nc1ccnc2cc(-c3ccc(CN4CCCCC4)o3)ccc12 [GW557777] | 40% |
| CCn1cnc2c(NCc3ccccc3)ncnc21 [SKF-96418] | 16% |
| CN(c1ccc(F)c(NC(=O)c2cccc(OC(C)(C)C#N)c2Cl)c1)c1ccc2nc(NC(=O)C3CC3)sc2n1 | 93.7% |
| Cn1cc(-c2ccc3c(c2)CCN3C(=O)Cc2cc(F)cc(F)c2F)c2c(N)ncnc21 [GSK2634140] | 36% |
| CN(C)c1ncnc2nc[nH]c12 [SKF-31736] | 12% |
| O=C(O)C(F)(F)F.O=c1[nH]ccc2nc(N[C@@H]3CCNC3)nc(Nc3ccc4c(c3)S(=O)(=O)CC4)c12 [GSK2181306] | 84% |
| Cn1cc(-c2cnc(N)c3c(-c4ccc5c(c4)CCN5C(=O)Cc4ccccc4)csc23)cn1 [GSK2593074] | 0% |
| Cc1ccc(NC(=O)c2ccc(Cl)c(Cl)c2)cc1-c1ccc(C(=O)Nc2ccncc2)cc1 [GSK1398460] | 97.6% |

The compounds below were run on CLK1. Details: concentration: 1 μM, replicates: in singlicate; n = 1.

| Compound | %Inh |
| --- | --- |
| N#CC1(c2cccc(C(=O)Nc3cccc(Oc4ccc5nc(NC(=O)C6CC6)sc5n4)c3)c2)CC1 | 8% |
| Cc1ccc(C)c(NC(=O)Nc2ccc(C)c(-c3ccc(C(=O)Nc4ccncc4)cc3)c2)c1 [GSK1398473] | 24% |
| O=C(Nc1n[nH]c2nc(-c3ccccc3O)ccc12)C1CC1 [SB-711880] | 66% |
| CCn1c(-c2nonc2N)nc2c(-c3ccccc3)ncc(OCCCN)c21.O=C(O)C(F)(F)F.O=C(O)C(F)(F)F [GSK260205] | 14% |
| Cl.Cl.NC(CNC(=O)c1cc(Br)c(-c2ccnc3[nH]ccc23)s1)c1ccccc1 (stereo not drawn) [GSK1322949] | 90.9% |
| CCOc1nccc(-c2c(-c3ccc(F)cc3)ncn2C2CCNCC2)n1 [SB-249175] | 0% |
| COc1cccc2c(-c3ccncc3)c(-c3ccc(F)cc3)nn12 [GW468513] | 6% |
| CC(C)c1nc(-c2cccc(NS(=O)(=O)c3c(F)cccc3F)c2)c(-c2ccnc(Nc3ccc(N4CCOCC4)nc3)n2)s1.Cl [GSK1723980] | 0% |
| O=C(Nc1n[nH]c2cc(-c3cccs3)ccc12)C1CC1 [SB-731284] | 0% |
| Cc1ccc(NC(=O)c2cccc(N3CCCCC3)c2)cc1-c1ccc(C(=O)NCC2CC2)cc1 [GSK1917008] | 22% |
| Cl.O=C(Nc1ccc(Oc2ccc3[nH]c(NC(=O)c4ccco4)nc3c2)cc1)Nc1cc(C(F)(F)F)ccc1F [GW683134] | 63% |
| Cn1cc(-c2ccc3c(c2)CCN3C(=O)Cc2cc(F)cc(C(F)(F)F)c2)c2c(N)ncnc21 [GSK2635225] | 11% |
| COc1cc(Nc2nccc(N3CCC(NS(=O)(=O)c4ccc(NC(C)=O)cc4)CC3)n2)cc(OC)c1OC [GSK1379825] | 2% |
| O=C1NC(=O)C(c2ccccc2Cl)=C1Nc1cccc(Cl)c1 [SB-342409] | 54% |
| Cc1cc(-c2ccnc(Nc3cccc(C#N)c3)n2)cc(C)c1O [GSK1440913] | 99% |
| CC(C)NCC(Cc1ccccc1)NC(=O)c1cc(Br)c(-c2ccnc3[nH]ccc23)s1.Cl.Cl (stereo not drawn) [GSK1383281] | 40% |
| Nc1ncc(-c2ccc3nccc(-c4ccncc4)c3c2)cc1S(=O)(=O)N1CCCCC1 [GSK1693850] | 81% |
| COc1cc(Nc2ccnc3cc(-c4ccncc4)ccc23)cc(OC)c1OC.Cl [GW494610] | 9% |
| COC(=O)Nc1nc2ccc(Oc3ccc(NC(=O)Nc4cc(C(F)(F)F)ccc4F)cc3)cc2[nH]1.Cl [GW654607] | 52% |

| Compound | %Inh |
| --- | --- |
| c1ccc(Oc2ccc(Nc3ccnc4cc(-c5ccc(CN6CCCCC6)o5)ccc34)cc2)nc1 [GW567143] | 1% |
| COc1cccc(CC(=O)N2CCc3cc(-c4cn(C)c5ncnc(N)c45)ccc32)c1 [GSK2608899] | 29% |
| COc1ccc(C)c(Nc2ccnc(Nc3ccc(-c4cnc[nH]4)cc3)n2)c1.Cl [GW784041] | 18% |
| CCNC(=O)/C=C/c1n[nH]c2cc(Sc3ccccc3C(=O)NC)ccc12 | 17% |
| Cl.N#CCc1ccc(Nc2nccc(Nc3ccc(Oc4ccccc4)cc3)n2)cc1 [GW639905] | 23% |
| CC(=O)Nc1cn2nc(Oc3cccc(NC(=O)c4cccc(C(F)(F)F)c4)c3)ccc2n1 | 5% |
| CCNc1nccc(-c2c(-c3ccc(F)cc3)ncn2C2CCN(C)CC2)n1 | 35% |
| COC(=O)Nc1nc2cc(Oc3ccc(NC(=O)Nc4cccc(SC)c4)cc3)ccc2[nH]1.Cl [GW697999] | 19% |
| Fc1cc(Cl)ccc1Nc1ccnc2cc(-c3ccc(CN4CCOCC4)o3)ccc12 [GW560109] | 17% |
| NCCC(NC(=O)c1cc(Br)c(-c2ccnc3[nH]ccc23)s1)c1ccccc1.O=C(O)C(F)(F)F.O=C(O)C(F)(F)F (stereo not drawn) [GSK1307810] | 41% |
| Cc1ccc(O)cc1Nc1ccnc2cc(-c3ccc(CN4CCCCC4)o3)ccc12 [GW557777] | 24% |
| CCn1cnc2c(NCc3ccccc3)ncnc21 [SKF-96418] | 0% |
| CN(c1ccc(F)c(NC(=O)c2cccc(OC(C)(C)C#N)c2Cl)c1)c1ccc2nc(NC(=O)C3CC3)sc2n1 | 0% |
| Cn1cc(-c2ccc3c(c2)CCN3C(=O)Cc2cc(F)cc(F)c2F)c2c(N)ncnc21 [GSK2634140] | 16% |
| CN(C)c1ncnc2nc[nH]c12 [SKF-31736] | 8% |
| O=C(O)C(F)(F)F.O=c1[nH]ccc2nc(N[C@@H]3CCNC3)nc(Nc3ccc4c(c3)S(=O)(=O)CC4)c12 [GSK2181306] | 74% |
| Cn1cc(-c2cnc(N)c3c(-c4ccc5c(c4)CCN5C(=O)Cc4ccccc4)csc23)cn1 [GSK2593074] | 15% |
| Cc1ccc(NC(=O)c2ccc(Cl)c(Cl)c2)cc1-c1ccc(C(=O)Nc2ccncc2)cc1 [GSK1398460] | 39% |
